From PubChem BioAssay AID434969 (The Scripps Research Institute Molecular Screening Center, 2010) come the findings set out here.

This assay deals with Oxytocin receptor (Homo sapiens) (UniProt P30559). Description: human OXTR agonists, counter-screen for V1R agonist project, fluorescence, CHO-OTR cells, triplicate (AID 434969).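 Note: peak over minimum fluorescence ratio within a 100 second FLIPR read; 0% = DMSO only wells and 100% = oxytocin high control wells.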 Particulars: Fluo-8 calcium fluorescence, at 3 µM, stronger effect = higher value.

Some of the results follow. Values without a mark were called inactive.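 Rule for the calls: active = mean activation over three repeats above the cutoff from the earlier oxytocin receptor agonist screen (cut at about 20% in these data); inactive = the rest.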

Chain of Oxytocin receptor (Homo sapiens) (P30559 whole entry, looked up): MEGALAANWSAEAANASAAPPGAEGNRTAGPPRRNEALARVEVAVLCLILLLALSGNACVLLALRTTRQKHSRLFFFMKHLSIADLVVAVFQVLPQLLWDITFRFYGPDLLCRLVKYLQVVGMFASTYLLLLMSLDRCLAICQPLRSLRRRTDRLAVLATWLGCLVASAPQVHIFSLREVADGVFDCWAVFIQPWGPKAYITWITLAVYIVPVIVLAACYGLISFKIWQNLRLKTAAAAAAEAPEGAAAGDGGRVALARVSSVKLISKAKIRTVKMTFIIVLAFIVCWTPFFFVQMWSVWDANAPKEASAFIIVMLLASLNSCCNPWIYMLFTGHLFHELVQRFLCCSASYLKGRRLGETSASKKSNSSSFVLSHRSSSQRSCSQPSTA

As for `Fc1cccc(Cl)c1COc1ccc(-c2nnco2)cc1`, the activation was -0.58%.

For the compound `CCN(CC)c1ccc(/C=N/NC(=O)c2cnccn2)c(O)c1`, the activation was 9.1%.

As for `O=c1c2cc(Br)ccc2nc(-c2cccc(Cl)c2)n1O`, the activation was 15.4%.

For the compound `CCN(CC)c1ccc2cc(C(N)=O)/c(=N\NC(=O)c3ccncc3)oc2c1`, the activation was 15.6%.

For the compound `O=C(CN1CCN(c2cccc(Cl)c2)CC1)Nc1ccc(S(=O)(=O)N2CCOCC2)cc1`, the activation was 5.65%.

On to `CC1(C)S[C@@H]2[C@H](N=CN3CCCCCC3)C(=O)N2[C@H]1C(=O)O`, for which the activation is 0.49%.

With `O=C(c1ccccc1)c1ccc(OCC(O)CN2CCCC2)cc1` (stereo not drawn), the activation is 2.06%.

Regarding `Cc1cc(C)c(/C=C2\C(=O)Nc3ccccc32)[nH]1`, the activation is 16.6%.
